Bioassay records as filed in PubChem.
TDP1 inh: blocks human tyrosyl-DNA phosphodiesterase 1. Q9NUW8. recombinant TDP1, AlphaScreen DNA substrate cleavage. Potency, µM (series often up to 130 µM), for inactives: top-dose activity change, negative = inhibition, usual class: inhibitors. hit rate 0.28% among 350,000; further: nearly all actives have a fitted effect of over 40% in size
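AlphaScreen read-out: signal falls as enzyme removes the 3' tyrosine-FITC from a 5'-biotinylated DNA oligo (15 nM, 5 min, RT). Enzyme was E. coli-made recombinant Tdp1 at 1 nM, exposed to compound for 15 min beforehand; beads 10 ug/ml, 10 min.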
Gal4-VP16 FLuc: Gal4-VP16 reporter inhibition counter-screen; Drosophila S2 Gal4-VP16 UAS-luciferase, luminescence, 20 h; Potency, µM (doses to about 53.6 µM), inactives show top-dose activity, negative = inhibition, usual class: inhibitors; hit rate 3.5% among 310,000; AID 2546;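 further: Gal4-VP16 expression switched on by copper sulfate through the metallothionein promoter; nearly all actives have a fitted effect of over 50% in size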
TDP1 cell CPT: growth inhibition of DT40 Tdp1-/-;hTDP1 cells with camptothecin (screen for TDP1 inhibitors); chicken DT40 Tdp1-/-;hTDP1 cells + 20 nM CPT, ATP luminescence, 48 h; Potency, µM (titrated, usually from 46.2 µM), inactives show at the highest dose activity change, negative = growth inhibition, usual class: inhibitors; hit rate 12% among 420,000; AID 686979; further: nearly all actives have a fitted effect of over 55% in size
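Chicken DT40 Tdp1-/- cells stably complemented with human TDP1 were seeded at 400 cells/well in medium containing 20 nM camptothecin, exposed to pin-transferred compounds, and grown at 37 °C for at least 48 hr. Viability was read as ATP luminescence.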
DT40 TDP1 no CPT: qHTS for Inhibitors of human tyrosyl-DNA phosphodiesterase 1 (TDP1): qHTS in cells in absence of CPT; DT40 Tdp1-/- hTDP1 cells, no CPT, ATP luminescence, 48 h; Potency, µM (top dose mostly 46.2 µM), for the others: at the highest dose activity change, negative = growth inhibition, hits mostly inhibitors; hit rate 15% among 420,000; further: nearly all actives have a fitted effect of over 55% in size
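Chicken DT40 Tdp1-/- cells stably complemented with human TDP1 were seeded at 400 cells/well with DMSO in place of 20 nM camptothecin. After compound pinning, cells grew at least 48 hr at 37 °C; viability read by CellTiter-Glo luminescence.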
RORg inh: ROR gamma (mouse) transcription inhibition | P51450 | Drosophila S2 Gal4-RORgamma UAS-luciferase reporter, 20 h | Potency, µM (highest dose often 53.6 µM), for the others: at the highest dose activity change, negative = inhibition, hits mostly inhibitors | hit rate 5.4% among 310,000; further: nearly all actives have a fitted effect of over 60% in size
Target sequence (P51450 whole entry, looked up, the tested form may be a part): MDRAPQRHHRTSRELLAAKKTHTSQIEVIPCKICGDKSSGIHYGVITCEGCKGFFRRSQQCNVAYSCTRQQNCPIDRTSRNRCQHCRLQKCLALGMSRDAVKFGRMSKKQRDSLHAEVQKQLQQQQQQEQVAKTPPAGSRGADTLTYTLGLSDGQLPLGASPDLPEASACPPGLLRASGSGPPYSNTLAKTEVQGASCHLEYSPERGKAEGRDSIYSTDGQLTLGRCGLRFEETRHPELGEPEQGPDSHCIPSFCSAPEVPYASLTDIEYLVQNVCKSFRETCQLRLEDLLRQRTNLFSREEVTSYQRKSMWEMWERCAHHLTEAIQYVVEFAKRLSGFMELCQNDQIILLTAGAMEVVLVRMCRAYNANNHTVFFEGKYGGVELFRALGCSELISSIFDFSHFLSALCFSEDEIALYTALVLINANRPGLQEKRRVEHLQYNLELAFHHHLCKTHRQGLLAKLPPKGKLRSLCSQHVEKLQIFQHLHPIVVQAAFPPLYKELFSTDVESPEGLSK
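Using a luciferase readout, inhibitors were identified by reduced reporter activity in Drosophila cells coexpressing a copper-inducible Gal4–ROR gamma fusion and UAS-driven Photinus luciferase, incubated 20 hr after 700 uM copper sulfate.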
* = called active by the depositor; [ ] = remark or other dose. Sampled rows, rich in hits. Any-hit rate of the full collection: about 19%. The call rests on the fitted dose curve; in most records, active means well fitted curve in the direction sought with a large enough effect; inconclusive means small, poorly fitted or top-dose-only effect, or another doubt; inactive means no such curve, though single readings can be large; an effect the other way counts as inactive or inconclusive. On the % scale 0 is the no-effect control and ±100 the full control effect; potency means the concentration at half of the fitted maximal effect.

For Cc1ccc(C)c(Cn2c3ccccc3c3cnn(CC(=O)NCCCN4CCCCC4)c(=O)c32)c1 the results were TDP1 inh 4%, Gal4-VP16 FLuc -19%, TDP1 cell CPT inconclusive, DT40 TDP1 no CPT 16µM* and RORg inh -14%.
For COc1ccccc1CCNc1ncnc2nc[nH]c12 the results were TDP1 inh 1%, TDP1 cell CPT inconclusive and DT40 TDP1 no CPT inconclusive.
N=C1S/C(=C\c2cccc3ccccc23)C(=O)N1c1ccc(F)cc1 was read as TDP1 inh -1%, Gal4-VP16 FLuc inconclusive, TDP1 cell CPT 5.2µM*, DT40 TDP1 no CPT 3.7µM* and RORg inh inconclusive.
Screening COc1ccc(C2CC(c3cccc([N+](=O)[O-])c3)=NN2/C(C)=C/C(C)=O)cc1 (stereo not given) returned TDP1 cell CPT 16µM* and DT40 TDP1 no CPT inconclusive.
`O=Cc1cn(CCC(=O)O)nc1-c1cccc2ccccc12` gave TDP1 inh 0%, Gal4-VP16 FLuc 11µM*, TDP1 cell CPT -3%, DT40 TDP1 no CPT -1% and RORg inh 3.2µM*.
CCN1C(=O)/C(=C\N2CCN(C)CC2)SC1=S was read as TDP1 inh 2%, Gal4-VP16 FLuc 15%, TDP1 cell CPT -30%, DT40 TDP1 no CPT -16% and RORg inh 1%[10 µM].
`COc1ccc(CCC(=O)Nc2nc3ccccc3[nH]2)cc1` gave TDP1 inh -1%, Gal4-VP16 FLuc 16%, TDP1 cell CPT 17%, DT40 TDP1 no CPT -13% and RORg inh 13%.
Screening CSc1cccc(NC(=O)CN(c2ccccc2)S(=O)(=O)N(C)C)c1 returned TDP1 inh -8%, Gal4-VP16 FLuc 1%, TDP1 cell CPT 26µM*, DT40 TDP1 no CPT 29µM* and RORg inh -5%.
Screening Cc1nn(C)c(C(=O)NNC(=S)Nc2ccc(Cl)cc2)c1[N+](=O)[O-] returned TDP1 inh 9%, Gal4-VP16 FLuc inconclusive, TDP1 cell CPT 15%, DT40 TDP1 no CPT 2% and RORg inh 4µM*.
Screening O=C(Cc1c[nH]c2ccccc12)Nc1cccc(S(=O)(=O)N2CCCCC2)c1 returned TDP1 inh 8%, Gal4-VP16 FLuc 1% and RORg inh 27%.
COc1ccc(SCC(Cc2ccccc2)N2CCN(CCc3ccccc3)CCC2=O)cc1 (stereo not given) was read as TDP1 inh 15%, Gal4-VP16 FLuc -10% and RORg inh inconclusive.
`Cc1csc(NC(=O)c2cc3c(s2)CCCCC3)n1` gave TDP1 inh -2%, Gal4-VP16 FLuc 4µM*, TDP1 cell CPT inconclusive, DT40 TDP1 no CPT 15µM* and RORg inh 2.8µM*.
Nc1c(N(CCO)C(=O)c2ccccc2OCc2ccccc2Cl)c(=O)[nH]c(=O)n1Cc1ccccc1 was read as TDP1 cell CPT -29% and DT40 TDP1 no CPT -30%.
O=C(Cc1coc2cc(O)ccc12)N1CCN(S(=O)(=O)c2ccc(Br)cc2)CC1 was read as TDP1 cell CPT inconclusive and DT40 TDP1 no CPT 23µM*.
For COc1ccc(C(=O)OCC(=O)N2C(C)CCCC2C)cc1S(=O)(=O)N1CCOCC1 (stereo not given) the results were TDP1 inh 0%, TDP1 cell CPT 0% and DT40 TDP1 no CPT inconclusive.
`CCOC(=O)c1sc(C)c2c1NC(c1ccc(Cl)cc1)NC2=O` (stereo not given) gave TDP1 inh -2%, Gal4-VP16 FLuc inconclusive, TDP1 cell CPT inconclusive, DT40 TDP1 no CPT inconclusive and RORg inh -2%.
`CCOc1cccc2cc(C(=O)NC(C)c3ccccc3)c(=N)oc12` (stereo not given) gave TDP1 inh 1%, Gal4-VP16 FLuc -2%, TDP1 cell CPT inconclusive, DT40 TDP1 no CPT 26µM* and RORg inh -15%.
`COc1cc([C@@H]2c3cc4c(cc3[C@@H](O)[C@H]3COC(=O)[C@H]23)OCO4)cc(OC)c1O[Si](C)(C)C(C)(C)C` gave TDP1 inh 0%, Gal4-VP16 FLuc 4%, TDP1 cell CPT 13µM*, DT40 TDP1 no CPT 15µM* and RORg inh inconclusive.
O=C(CCC(=O)Nc1nnc(C2CCCCC2)s1)NCc1ccc(F)cc1 was read as TDP1 inh 5%, Gal4-VP16 FLuc -14%, TDP1 cell CPT -1%, DT40 TDP1 no CPT 4% and RORg inh inconclusive.
For CCOc1ccc(S(=O)(=O)Nc2ccc(C(=O)NCc3ccncc3)cc2)cc1 the results were TDP1 inh 2%, TDP1 cell CPT 1% and DT40 TDP1 no CPT 2%.
CCCOc1ccc(NC(=O)CC2C(=O)N(c3ccc(C)cc3)C(=O)N2C(C)C)cc1 (stereo not given) was read as TDP1 inh 11%, TDP1 cell CPT inconclusive and DT40 TDP1 no CPT inconclusive.
`COc1ccccc1N1CCN(C2CCN(C(=O)c3ccc(F)cc3)CC2)CC1` gave TDP1 inh 5%, Gal4-VP16 FLuc -4%, TDP1 cell CPT -17%, DT40 TDP1 no CPT -27% and RORg inh -11%.
Screening CCOC(=O)C1=CCN(S(=O)(=O)c2ccc(C)cc2)C1c1cccc(Br)c1 (stereo not given) returned TDP1 cell CPT 16µM* and DT40 TDP1 no CPT inconclusive.
`COc1ccc([C@H]2N[C@]3(CCCN(Cc4ccc(Br)cc4)C3=O)[C@H]3C(=O)N(C)C(=O)[C@@H]23)cc1` gave TDP1 cell CPT -22% and DT40 TDP1 no CPT inconclusive.
`Cc1cccnc1NC(N)=S` gave TDP1 inh 8%, Gal4-VP16 FLuc -5%, TDP1 cell CPT -3%, DT40 TDP1 no CPT -2% and RORg inh -4%.
`Nc1nc(Nc2ccc(Cl)cc2)nc2ccccc12` gave TDP1 inh 0%, Gal4-VP16 FLuc inconclusive, TDP1 cell CPT 7.3µM*, DT40 TDP1 no CPT 5.8µM* and RORg inh -38%.
`COCCOC(=O)c1c(-c2ccccc2)c(-c2ccccc2)nn(C)c1=O` gave TDP1 inh -9%, TDP1 cell CPT inconclusive and DT40 TDP1 no CPT 21µM*.
Cc1c(C)c2ccc(OC(C)C(=O)NCCc3c[nH]c4ccccc34)cc2oc1=O (stereo not given) was read as Gal4-VP16 FLuc 2%, TDP1 cell CPT inconclusive, DT40 TDP1 no CPT inconclusive and RORg inh 7%.
Cc1nnc(N2CCCC(C(=O)NCCc3ccccc3)C2)c2nn(-c3ccccc3)c(C)c12 (stereo not given) was read as TDP1 inh 3%, TDP1 cell CPT inconclusive and DT40 TDP1 no CPT 18µM*.
Screening COC(=O)c1c(-c2ccccc2)c(-c2ccccc2)nn(C)c1=O returned TDP1 inh 5%, Gal4-VP16 FLuc 6%, TDP1 cell CPT inconclusive, DT40 TDP1 no CPT inconclusive and RORg inh 10%.
`O=C(Nc1ccccc1)C1=C[C@@H](c2ccc(Br)cc2)C[C@@H](OCCCCO)O1` gave TDP1 inh -13%, Gal4-VP16 FLuc 7.1µM*, TDP1 cell CPT inconclusive, DT40 TDP1 no CPT inconclusive and RORg inh inconclusive.
Screening Cc1ccc2c(c1)sc(=NC(=O)c1cccs1)n2C returned TDP1 inh -9%, Gal4-VP16 FLuc 7.9µM*, TDP1 cell CPT inconclusive, DT40 TDP1 no CPT -19% and RORg inh 8.9µM*.
